Each structure is given as a SMILES string. Records with an inconclusive call do not appear. The source made the active and inactive calls. Calls come from the whole dose curve; as a rule, active = well fitted cell-killing curve with a large enough effect; inconclusive = small, poorly fitted or top-dose-only effect; inactive = flat fitted curve, though single readings scatter.

Assay [1] can be described thus: Cell Viability - LYMP2-009 (AID 968).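 Note: cells exposed to compound for 24 h at 37 °C; nearly all actives have a fitted effect of over 55% in size.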 Note: potency is the fitted concentration of half-maximal effect. The following applies: LYMP2-009 lymphoblastoid cell viability; series mostly up to 92.2 µM.
Assay [2] can be described thus: Cell Viability - LYMP2-013 (AID 970).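 Note: cells exposed to compound for 24 h at 37 °C; nearly all actives have a fitted effect of over 55% in size.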 Note: potency is the fitted concentration of half-maximal effect. The following applies: LYMP2-013 lymphoblastoid cells viability; series mostly up to 92.2 µM. In a few lines: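 In complete culture medium, human lymphoblastoid cells were dosed for 24 hr at 37 C, with tetraoctylammonium bromide (6.4pM to 92 uM) as positive control. Viability reflects luciferase-based ATP signal; AC50 derived from concentration-response curves.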

Assay [3] can be described thus: Cell Viability - LYMP2-015 (AID 971). Note: nearly all actives have a fitted effect of over 55% in size. Note: potency is the fitted concentration of half-maximal effect. The following applies: LYMP2-015 lymphoblastoid cell viability; series mostly up to 92.2 µM. In a few lines: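 AC50 values reflect Hill-model fits of ATP-based luminescence (CellTiter-Glo) from a human lymphoblastoid line, 2500 cells/well, treated 24 hr at 37 C.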
A short description of assay [4]: Cell Viability - LYMP2-017 (AID 972).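 Note: cells exposed to compound for 24 hours at 37 °C; nearly all actives have a fitted effect of over 55% in size.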 Note: potency is the fitted concentration of half-maximal effect. The following applies: LYMP2-017 lymphoblastoid cell viability; series mostly up to 92.2 µM. In a few lines:
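In this qHTS format, lymphoblastoid cells in complete medium receive test compound for a day at 37 C before ATP content is quantified by luciferase luminescence. Reported AC50 figures come from standard Hill-equation curve fitting.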

The nature of assay [5]: Cell Viability - LYMP2-019 (AID 973). Note: potency is the fitted concentration of half-maximal effect. Particulars: LYMP2-019 lymphoblastoid cell line viability; series mostly up to 92.2 µM. In short, it runs like this: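 AC50 values come from Hill-equation modelling of qHTS concentration-response curves, where viability is measured as luciferase-based ATP luminescence in the lymphoblastoid line after 24 hr compound exposure in complete culture medium.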

Assay [6] in a line: Cell Viability - LYMP2-021 (AID 974). Note: potency is the fitted concentration of half-maximal effect. The following applies: LYMP2-021 lymphoblastoid cells viability; series mostly up to 92.2 µM. In a few lines: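 In qHTS format, compounds are tested against 2500 lymphoblastoid cells per well for 24 h; viable cell number is inferred from ATP-driven luciferase light, and Hill-equation fitting yields AC50 values.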
Assay [7] is described as follows: Cell Viability - LYMP2-023 (AID 975). Note: potency is the fitted concentration of half-maximal effect. Particulars: LYMP2-023 lymphoblastoid cell viability; series mostly up to 92.2 µM. In short, it runs like this:
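In this qHTS, ATP-based luciferase luminescence (CellTiter-Glo) is quantified in human lymphoblastoid cells after 24 hr compound treatment at 37 C; tetraoctylammonium bromide serves as positive control. Concentration-response curves are Hill-fitted to give AC50.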

The nature of assay [8]: Cell Viability - LYMP2-025 (AID 976).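 Note: cells exposed to compound for 24 h at 37 °C.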 Note: potency is the fitted concentration of half-maximal effect. Particulars: LYMP2-025 lymphoblastoid cell viability; series mostly up to 92.2 µM. In a few lines: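 Luminescent ATP readout after 24 hr treatment of a human lymphoblastoid line (LYMP2-025, 2500 cells/well, 37 C). Reagent developed 30 min at room temperature; AC50 fitted with the Hill equation.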
Assay [9] can be described thus: Cell Viability - LYMP2-006 (AID 978).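 Note: cells exposed to compound for 24 hours; nearly all actives have a fitted effect of over 60% in size.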 Note: potency is the fitted concentration of half-maximal effect. Particulars: LYMP2-006 lymphoblastoid cell viability, qHTS; series mostly up to 92.2 µM. In short, it runs like this:
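In this cytotoxicity screen, the human lymphoblastoid line grew in complete medium with test compounds for 24 hr at 37 C. Cellular ATP served as the viability signal.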
On the technique in general: qHTS replaces the single test concentration by a dilution series.

Assay [10] is described as follows: Cell Viability - LYMP2-007 (AID 979).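 Note: cells exposed to compound for 24 h before reading; nearly all actives have a fitted effect of over 60% in size.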 Note: potency is the fitted concentration of half-maximal effect. Particulars: LYMP2-007 lymphoblastoid cell viability; series mostly up to 92.2 µM. In a few lines: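 Measured via luciferase-based ATP quantitation: lymphoblastoid cells, 24 hr compound exposure at 37 C, AC50 from Hill fits.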
A short description of assay [11]: Cell Viability - LYMP2-008 (AID 980). Note: nearly all actives have a fitted effect of over 60% in size. Note: potency is the fitted concentration of half-maximal effect. Particulars: LYMP2-008 lymphoblastoid cell viability, qHTS; series mostly up to 92.2 µM. In a few lines:
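Measured: ATP-dependent luminescence, proportional to viable cell number, in human lymphoblastoid cells treated 24 hr with compound in complete culture medium. Values are AC50s from Hill-equation modelling of qHTS titrations.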

Assay [12] in a line: Cell Viability - LYMP2-010 (AID 981). Note: potency is the fitted concentration of half-maximal effect. Particulars: LYMP2-010 lymphoblastoid cell viability, qHTS; series mostly up to 92.2 µM. In short, it runs like this:
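This 24 hr viability screen uses LYMP2-010 lymphoblastoid cells, quantifies ATP via luciferase luminescence, and derives AC50 from Hill fits of qHTS concentration-response data.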

Assay [13] in a line: Cell Viability - LYMP2-012 (AID 982). Note: potency is the fitted concentration of half-maximal effect. The following applies: LYMP2-012 lymphoblastoid cell viability qHTS; series mostly up to 92.2 µM.
A short description of assay [14]: Cell Viability - LYMP2-014 (AID 983).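 Note: cells exposed to compound for 24 h at 37 °C; nearly all actives have a fitted effect of over 50% in size.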 The following applies: LYMP2-014 lymphoblastoid cells, viability qHTS; series mostly up to 92.2 µM. In a few lines:
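Quantitative HTS in lymphoblastoid cells: 24 hr compound exposure, then CellTiter-Glo ATP luminescence. Positive control was tetraoctylammonium bromide, 6.4pM to 92 uM.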

Assay [15] is described as follows: Cell Viability - LYMP2-016 (AID 984). Note: potency is the fitted concentration of half-maximal effect. The following applies: LYMP2-016 lymphoblastoid cell viability, qHTS; series mostly up to 92.2 µM. In a few lines: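 Concentration-dependent ATP depletion measured in LYMP2-016 lymphoblastoid cells, 24 h, 37 C; luciferase-based luminescent detection; Hill-equation AC50.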
Assay [16] in a line: Cell Viability - LYMP2-018 (AID 985). Note: nearly all actives have a fitted effect of over 50% in size. Note: potency is the fitted concentration of half-maximal effect. The following applies: LYMP2-018 lymphoblastoid cells, viability (qHTS); series mostly up to 92.2 µM. In a few lines: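 In this qHTS viability assay, cells are treated for 24 hr and cellular ATP is quantified by luciferase-based luminescence, with tetraoctylammonium bromide as positive control.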
A short description of assay [17]: Cell Viability - LYMP2-020 (AID 986). Note: potency is the fitted concentration of half-maximal effect. Particulars: series mostly up to 92.2 µM. In short, it runs like this: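 Cells at 2500 per well receive a 24 hr compound exposure at 37 C. Viability is measured as ATP-dependent luciferase luminescence, with AC50 modeled from qHTS concentration-response curves.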
A short description of assay [18]: Cell Viability - LYMP2-022 (AID 987). Note: nearly all actives have a fitted effect of over 55% in size. Note: potency is the fitted concentration of half-maximal effect. Particulars: LYMP2-022 lymphoblastoid cell viability; series mostly up to 92.2 µM. In short, it runs like this: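 In this qHTS cytotoxicity screen, compound titrations were incubated 24 hr at 37 C with human lymphoblastoid cells in complete medium. Luciferase-based ATP luminescence provided the viability signal.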
Assay [19] is described as follows: Cell Viability - LYMP2-026 (AID 989).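 Note: cells exposed to compound for 24 h at 37 °C; nearly all actives have a fitted effect of over 50% in size.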 Note: potency is the fitted concentration of half-maximal effect. The following applies: LYMP2-026 lymphoblastoid cell viability, qHTS; series mostly up to 92.2 µM. In a few lines: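 Acute toxicity screen in complete culture medium, with 24 hr compound exposure at 37 C. Viability read as cellular ATP via luciferase reaction, with tetraoctylammonium bromide (6.4pM to 92 uM) as positive control.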

As for `CCCOC(=O)c1ccc(O)cc1`, the Potency result in assay [1], in assay [2], in assay [3], in assay [4], in [5] and in [6] was “inactive” each time. Moreover, the Potency result in [7], in [8], in [9], in assay [10], in assay [11] and in assay [12] was “inactive” throughout. The Potency result in assay [13], in assay [14], in [15], in assay [16], in assay [17] and in [18] was “inactive” each time. Further, in assay [19], the Potency result is “inactive”.
For the molecule `O=c1cc(-c2ccccc2)oc2ccccc12`, the Potency result in assay [1], in [2], in [3], in assay [4], in assay [5] and in assay [6] was “inactive” in each case. Also, the Potency result in [7], in assay [8], in assay [9], in [10], in assay [11] and in assay [12] was “inactive” throughout. In addition, the Potency result in assay [13], in assay [14], in [15], in [16], in assay [17] and in [18] was “inactive” in each case. In assay [19], the Potency entry was “inactive”.
Regarding `CN(C)CCC(c1ccc(Cl)cc1)c1ccccn1` (stereo not given), the Potency entry in assay [1], in assay [2], in assay [4], in assay [5], in assay [6] and in [7] was “inactive” throughout. The Potency result in assay [8], in assay [9], in assay [10], in assay [11], in assay [14] and in [15] was “inactive” each time. Besides, the Potency entry in assay [16], in assay [17], in [18] and in [19] was “inactive” throughout.
In the case of `C#C[C@]1(O)CC[C@H]2[C@@H]3CCc4cc(O)ccc4[C@H]3CC[C@@]21C`, the Potency result in assay [1], in assay [2], in assay [3], in assay [4], in [5] and in assay [6] was “inactive” in each case. Further, the Potency result in [7], in [8], in assay [9], in [10], in assay [11] and in [12] was “inactive” in each case. The Potency result in [13], in [14], in assay [15], in [16], in assay [17] and in [18] was “inactive” in each case. For the same molecule, the Potency entry in [19] was “inactive”.
Take `CC1(C)S[C@@H]2[C@H](NC(=O)[C@H](N)c3ccccc3)C(=O)N2[C@H]1C(=O)O`: the Potency entry in [1], in [2], in [3], in assay [4], in assay [5] and in assay [6] was “inactive” throughout. The Potency entry in [7], in assay [8], in assay [9], in assay [10], in assay [11] and in assay [12] was “inactive” each time. Moreover, the Potency result in assay [13], in [14], in [15], in assay [16], in [17] and in [18] was “inactive” throughout. Besides, in assay [19], the Potency result is “inactive”.
As to `COc1cc(/C=C/C(=O)CC(=O)/C=C/c2ccc(O)c(OC)c2)ccc1O`, the Potency is 25.1 µM (active) in assay [1]; 50.1 µM (active) in assay [2]; 50.1 µM (active) in [3]; 39.8 µM (active) in assay [4]; 39.8 µM (active) in [5]; 50.1 µM (active) in [6]. Further, the Potency was 50.1 µM (active) in [7]; 50.1 µM (active) in [8]; 25.1 µM (active) in assay [9]; 25.1 µM (active) in [10]; 25.1 µM (active) in assay [11]; 25.1 µM (active) in [12]. Besides, the Potency was 31.6 µM (active) in assay [13]; 39.8 µM (active) in [15]; 39.8 µM (active) in assay [16]; 31.6 µM (active) in assay [17]; 25.1 µM (active) in [18]; 31.6 µM (active) in assay [19].

The values above are taken from PubChem BioAssay (NCATS).
